Only a selection was taken, and hits are over-represented in it overall.
Cycloheximide cs: Cycloheximide Counterscreen for Small Molecule Inhibitors of Shiga Toxin | cell reporter, cycloheximide protein synthesis inhibition counterscreen | max response, % | 300,000 tested, 12% active; in the data active = max response mostly above about 13%, no sharp cut-off; inactive = mostly below about 14%; note: read at 38.3 µM for the half of the compounds with a filed dose; 0% is about no effect
LmPK inhibitor: qHTS Assay for Inhibitors of Leishmania Mexicana Pyruvate Kinase (LmPK); Potency, µM (doses to about 57.5 µM), without a hit: at the top dose activity change, negative = inhibition, usual class: inhibitors; Q27686; AID 1721, 2009; purified LmPK, Kinase-Glo ATP luminescence, 1 h; 290,000 tested, 0.37% active; note: potency is the fitted concentration of half-maximal effect; % is set by controls: 0 for no effect and ±100 for the full control effect
Target sequence (Q27686 whole entry, looked up): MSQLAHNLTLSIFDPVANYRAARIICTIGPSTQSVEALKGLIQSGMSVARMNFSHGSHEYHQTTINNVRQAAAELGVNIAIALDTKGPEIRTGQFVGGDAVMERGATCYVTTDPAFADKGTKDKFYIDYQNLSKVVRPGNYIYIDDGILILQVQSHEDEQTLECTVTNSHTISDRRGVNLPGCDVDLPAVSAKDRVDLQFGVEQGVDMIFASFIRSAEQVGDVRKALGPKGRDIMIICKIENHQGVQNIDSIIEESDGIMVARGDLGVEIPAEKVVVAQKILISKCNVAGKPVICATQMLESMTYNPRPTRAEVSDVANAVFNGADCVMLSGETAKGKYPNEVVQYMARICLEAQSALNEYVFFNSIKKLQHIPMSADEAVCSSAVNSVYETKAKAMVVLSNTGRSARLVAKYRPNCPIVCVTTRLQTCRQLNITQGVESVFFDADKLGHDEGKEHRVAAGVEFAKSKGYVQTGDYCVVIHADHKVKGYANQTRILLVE
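Purified LmPK (0.1 nM) with 0.5 mM PEP and 0.1 mM ADP in imidazole buffer pH 7.2 with MgCl2/KCl, 1 h at room temperature. ATP formed was read by luciferase luminescence and normalized to no-enzyme and uninhibited controls.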
Sm TGR block: qHTS Assay for the Inhibitors of Schistosoma Mansoni Peroxiredoxins; Schistosoma mansoni thioredoxin glutathione reductase (TGR), Q962Y6; purified TGR, DTNB reduction, TNB absorbance 405 nm; Potency, µM (top dose mostly 114 µM), without a hit: at the highest dose activity change, negative = inhibition, actives largely listed as inhibitors; 360,000 tested, 3% active; AID 485364, 2010; note: potency is the fitted concentration of half-maximal effect; % is set by controls: 0 for no effect and ±100 for the full control effect; nearly all actives have a fitted effect of over 60% in size
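Kinetic colorimetric format: TGR-catalysed, NADPH-driven DTNB reduction monitored via TNB absorbance. Enzyme dispensed at 20 nM; compound exposure 15 min at room temperature before reaction start.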
TbPYK inhibitor: qHTS of Trypanosoma Brucei Inhibitors. TbPYK enzyme, Kinase-Glo Plus ATP luminescence, 45 min. Potency, µM (titrated, usually from 76.8 µM), for the others: top-dose activity, negative = inhibition, most hits filed as inhibitors. 410,000 tested, 0.12% active. AID 624173, 2012; note: potency is the fitted concentration of half-maximal effect; % is set by controls: 0 for no effect and ±100 for the full control effect; nearly all actives have a fitted effect of over 50% in size
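Quantitative HTS: titrated library compounds versus trypanosomal pyruvate kinase in TEA buffer (pH 7.2) containing KCl, MgCl2, BSA and Tween-20. Reactions were initiated with ADP, 130 uM final. Kinase-Glo Plus luminescence was read after 45 min at RT.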
Giardia FBPA inh: qHTS Assay for Inhibitors of Fructose-1,6-bisphosphate Aldolase from Giardia Lamblia | purified Giardia FBPA | 290,000 tested, 0.71% active | Potency, µM (series often up to 59.6 µM), inactives show top-dose activity, negative = inhibition, hits mostly inhibitors | AID 2451, 2010 | A8B2U2; note: potency is the fitted concentration of half-maximal effect; % is set by controls: 0 for no effect and ±100 for the full control effect; nearly all actives have a fitted effect of over 55% in size
Target sequence (A8B2U2 whole entry, looked up): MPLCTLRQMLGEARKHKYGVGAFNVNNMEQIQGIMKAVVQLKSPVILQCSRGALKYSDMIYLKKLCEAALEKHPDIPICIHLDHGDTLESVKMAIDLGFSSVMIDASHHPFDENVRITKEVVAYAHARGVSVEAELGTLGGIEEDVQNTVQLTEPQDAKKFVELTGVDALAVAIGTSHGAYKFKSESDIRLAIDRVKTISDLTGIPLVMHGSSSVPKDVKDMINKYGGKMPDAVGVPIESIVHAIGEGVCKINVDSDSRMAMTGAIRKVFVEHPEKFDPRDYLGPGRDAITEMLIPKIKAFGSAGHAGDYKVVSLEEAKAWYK
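40 nM FBPA preincubated 10 min at RT with compound (up to 57.5 uM final), then substrate plus GAPDH/TPI/NAD/arsenate coupling and diaphorase/resazurin added. Fluorescence read after 20 min at RT, 525/598 nm.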
Shiga toxin inh: A qHTS for Small Molecule Inhibitors of Shiga Toxin. AID 2315, 2010. 290,000 tested, 9.2% active. Vero cells, Shiga toxin protein synthesis inhibition reporter. inhibition, % at 38.7 µM; in the data active = inhibition mostly above about 28%, no sharp cut-off; inactive = mostly below about 43%; note: 0% is about no effect
LmPK confirm: Confirmation Assay for Inhibitors of Leishmania Mexicana Pyruvate Kinase (LmPK); purified LmPK, Kinase-Glo ATP luminescence, 1 h; 150 tested, 40% active; AID 2559, 2010; Potency, µM (highest dose often 57.5 µM), for inactives: top-dose activity change, negative = inhibition, usual class: inhibitors; shares compounds with LmPK inhibitor;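 active = compounds giving a full or partial concentration-response curve, as inhibitors or activators; inconclusive = weak, top-dose-only or unclear curve responses; inactive = no response at any tested dose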
The depositor's hits bear a star; ? = inconclusive; . = no result shown. Unless noted, calls come from the whole dose curve; as a rule, active = well fitted curve in the direction sought with a large enough effect; inconclusive = small, poorly fitted or top-dose-only effect, or another doubt; inactive = no such curve, though single readings can be large; an effect the other way counts as inactive or inconclusive.

SMILES | Cycloheximide cs | LmPK inhibitor | Sm TGR block | TbPYK inhibitor | Giardia FBPA inh | Shiga toxin inh | LmPK confirm
CCn1nc(C)cc1C(=O)N1CCCC(N2CCN(c3cccc(Cl)c3)CC2)C1 (stereo not drawn) | -2.4 | -1.3% | 1.9% | . | . | -8.2 | .
Cn1cc(Cl)c(C(=O)Nc2nc3ccccc3s2)n1 | 42.4* | 7.94µM* | 2.6% | -9.6% | -7.6% | 70.7* | ?
CCN1C(=O)C2(SC(NC(C)=O)=NN2C(C)=O)c2cc(C)ccc21 (stereo not drawn) | 1.5 | -2.3% | 4.7% | 3.7% | 0.4% | -16.0 | 1.9%
Cc1ccc(N2C(=O)c3ccccc3C2O)nc1 (stereo not drawn) | 6.9 | 7.08µM* | -4.7% | . | 2.3% | -0.2 | 18.3µM*
Oc1ccc(O)c2c1C1c3ccccc3C2c2ccccc21 | -1.1 | 2.24µM* | 5.01µM* | . | 2.1% | -11.0 | -7.6%
COc1cc(/C=N/N2C(C)CCCC2C)cc(OC)c1O (stereo not drawn) | -0.9 | 2µM* | 44.7µM* | -5.1% | -4.4% | -1.7 | ?
Cc1ccc(Cn2cccc(NC(=O)NC3CCCCC3)c2=O)cc1 | -2.0 | 5.0% | -36.2% | -1.6% | -6.3% | 30.3 | -0.7%
Cc1csc2nc(CSc3nncn3-c3ccccc3)c(Br)n12 | -1.9 | 6.5% | ? | -6.8% | -2.7% | -5.7 | .
Cc1cccc(C)c1NC(=O)CSc1nccn1C | . | . | -2.1% | 2.4% | . | . | .
CN(Cc1cn(C)nc1-c1cccc(Cl)c1)Cc1nccn1C | -2.1 | 2.2% | 1.2% | -8.2% | -0.3% | 0.6 | -0.6%
Cc1ccccc1-c1nc(-c2ccccn2)no1 | -0.8 | 2.51µM* | 61.3% | ? | 5.4% | 4.8 | 11.6µM*
O=C(Cn1cnc([N+](=O)[O-])n1)c1ccccc1 | -3.0 | -3.2% | -6.1% | -2.8% | 4.7% | 21.9 | .
Cc1c(C(=O)NC(=S)Nc2ccc(NC(=O)c3cccs3)cc2)oc2ccccc12 | -4.6 | 7.08µM* | 0.631µM* | -2.4% | -16.0% | -14.7 | -13.3%
CNCCCOc1ccc(C(C)(C)c2ccccc2)cc1 | 18.5 | -0.7% | -19.2% | . | ? | 11.0 | .
Cc1ccc(Cl)cc1N1CCN(S(=O)(=O)c2ccc3c(c2)OCCO3)CC1 | -3.1 | -0.4% | 6.8% | -6.8% | 1.9% | 12.3 | 8.7%
O=S(=O)(Nc1ccc(O)c(NS(=O)(=O)c2ccccc2)c1)c1ccccc1 | -1.0 | 0.447µM* | 0.0% | -28.4% | . | -27.2 | 3.7%
CC(C)CN=Cc1c(O)c([N+](=O)[O-])cc2oc3c(c12)CCCC3 | 2.1 | 10µM* | -3.5% | -21.9% | ? | -8.7 | ?
O=C(/C=C/Nc1ccc(Oc2ccccc2)cc1)c1ccco1 | 55.7* | 7.94µM* | -2.5% | ? | -13.5% | 70.3* | 20.6µM*
COc1cc(/C=N/NC(=O)C2COc3ccccc3O2)ccc1O (stereo not drawn) | -3.9 | -1.5% | -2.1% | 4.8% | -0.4% | 19.8 | .
CC(C)C(NS(=O)(=O)c1ccc2c(c1)oc(=O)n2C)C(=O)NCCc1ccc(Cl)cc1 (stereo not drawn) | . | . | 7.2% | 0.3% | . | . | .
CN(Cc1ccon1)Cc1cn(C)nc1-c1ccc2c(c1)OCCO2 | -4.6 | 5.9% | -19.9% | -0.9% | -0.6% | 5.8 | -5.1%
Cc1ccccc1CN(C)C1CCN(C)CC1 | -2.6 | -4.9% | 2.7% | 1.0% | ? | 0.7 | .
CCOc1ccc(N(CC(=O)N2CCCCCC2)S(=O)(=O)c2ccc(F)cc2)cc1 | -5.2 | -7.9% | ? | 1.2% | . | -17.4 | .
FC(F)(F)c1nc2nccnc2[nH]1 | . | . | . | -0.2% | . | . | .
O=[N+]([O-])c1cc2oc3c(c2c(C=NCc2ccccc2)c1O)CCCC3 | -3.9 | 1µM* | -11.6% | ? | ? | -3.3 | 0.819µM*
SMILES | Cycloheximide cs | LmPK inhibitor | Sm TGR block | TbPYK inhibitor | Giardia FBPA inh | Shiga toxin inh | LmPK confirm
CCCC(=O)Nc1cccc(-c2nc3ccccc3c(=O)o2)c1 | -0.9 | -5.9% | 18.7% | -5.2% | 0.9% | -17.6 | .
COc1ccc(-c2cc3nc(C)n(N)c(=O)c3s2)cc1 | -1.6 | 2µM* | 10.2% | ? | 3.0% | -36.5 | 2.91µM*
COc1ccc(/C=N/NC(N)=S)cc1OC(=O)c1cccc2ccccc12 | 23.3* | -1.1% | 11.5% | -1.6% | -0.8% | 55.9* | -0.7%
O=S(=O)(Nc1nc2c(s1)CCCC2)c1ccc2ccccc2c1 | 0.6 | 9.0% | -31.5% | -3.1% | 8.2% | -27.8 | .
COc1cccc(/C=N/NC(=O)c2ccoc2C)c1O | 38.3* | 7.94µM* | 11.0% | -12.9% | 4.9% | 85.6* | 18.3µM*
CSc1ccccc1CNc1nc(NCC2CC2)nc2ccsc12 | . | . | . | -5.8% | . | . | .
CCc1ccc(-n2nc(CO)c(C(=O)NCc3ccccn3)n2)cc1 | . | . | 3.5% | 4.5% | . | . | .
Cc1ccc(S(=O)(=O)N2CCN(S(=O)(=O)c3ccccc3Br)CC2)cc1 | . | . | . | -5.6% | . | . | .
Cc1cc(C)cc(OCC(=O)NNC(=O)c2cc(C)[nH]n2)c1 | -1.3 | -1.6% | 7.2% | -16.5% | 1.4% | 35.0 | .
C=C(C)[C@H]1CC=C(C)/C(=N/NC(=O)CNc2ccccc2OC)C1 | -1.1 | -1.6% | -0.8% | 0.8% | 0.2% | 25.4 | 2.2%
O=C(Nc1nnc(SCC(=O)N2CCCCC2)s1)c1ccccc1F | 17.5 | 4.3% | -14.5% | 0.9% | 3.2% | 30.1 | .
Cc1ccc(-n2[nH]c(C)c(/C=N/c3ccccn3)c2=O)cc1 | -1.5 | -19.6% | -8.1% | 2.6% | -4.1% | -14.0 | ?
COc1cc(Cl)c(C)cc1NC(=O)COC(=O)c1cc[n+]([O-])cc1 | 6.8 | 2.82µM* | -1.1% | 1.8% | 0.1% | -2.5 | 2.6%
CCOc1ccc(NC(=O)CSc2cn(CC(=O)N3CCOCC3)c3ccccc23)cc1 | . | . | -0.5% | 1.1% | . | . | .
Brc1ccc(N=Nc2ccc3ccccc3n2)cc1 | 36.3* | 6.31µM* | 11.0% | ? | 3.1% | 53.7* | 8.19µM*
Cc1cc(CN(C)Cc2cn(C)nc2-c2ccc(Oc3ccccc3)cc2)on1 | 1.3 | -4.8% | -6.5% | 2.1% | -7.8% | 21.5 | 4.2%
Cn1c(-c2ccc(Br)o2)nc2ccccc21 | 28.8* | 7.94µM* | 17.8µM* | ? | -11.1% | 56.3 | 20.6µM*
Cc1nn2c(-c3cccc(NC(=O)c4ccc(Cl)cc4)c3)nnc2c2ccccc12 | . | . | ? | 5.2% | . | . | .
O=C(NCCC1=CCCCC1)c1ccc(Cl)c(S(=O)(=O)N2CCCCC2)c1 | 30.4 | -6.8% | -20.1% | 4.6% | -0.5% | 49.7 | .
CCCCN(CC)CCNC(=O)c1cc2c(=O)[nH]c3ccc(C)cc3c2s1 | 6.0 | 6.2% | -2.3% | -2.6% | 6.3% | -4.9 | .
